Experimental data taken from ChEMBL document CHEMBL1961873, “Compounds: GSK PKIS; Assays: Nanosyn kinase panel” (2012).

Legend:
[1] = target: T1, Tyrosine-protein kinase ITK/TSK (Homo sapiens) (UniProt Q08881); conditions: at 1 µM;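 note: values are mean percent inhibition of ITK from the GSK PKIS screen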
T1 sequence (whole entry): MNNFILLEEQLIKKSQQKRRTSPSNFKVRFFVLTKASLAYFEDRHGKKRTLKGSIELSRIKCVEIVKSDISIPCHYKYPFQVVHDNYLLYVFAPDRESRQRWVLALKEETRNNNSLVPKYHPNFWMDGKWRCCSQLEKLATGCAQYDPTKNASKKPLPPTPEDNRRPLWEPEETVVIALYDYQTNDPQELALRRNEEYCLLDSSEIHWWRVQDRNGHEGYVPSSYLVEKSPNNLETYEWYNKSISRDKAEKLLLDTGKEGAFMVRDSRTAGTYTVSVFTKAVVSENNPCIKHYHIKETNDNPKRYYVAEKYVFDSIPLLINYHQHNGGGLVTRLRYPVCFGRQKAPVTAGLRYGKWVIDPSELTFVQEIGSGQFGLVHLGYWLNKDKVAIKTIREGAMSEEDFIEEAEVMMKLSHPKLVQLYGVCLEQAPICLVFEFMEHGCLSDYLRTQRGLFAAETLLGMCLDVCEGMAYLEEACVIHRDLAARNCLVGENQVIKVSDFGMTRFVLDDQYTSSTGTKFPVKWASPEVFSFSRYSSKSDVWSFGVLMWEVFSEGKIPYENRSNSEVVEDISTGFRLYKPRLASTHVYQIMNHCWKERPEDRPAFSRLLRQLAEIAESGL

[2] = target: Tyrosine-protein kinase JAK1 (Homo sapiens) (UniProt P23458); conditions: at 0.1 µM
[3] = target: Tyrosine-protein kinase JAK1 (Homo sapiens) (UniProt P23458); conditions: at 1 µM
[4] = target: Tyrosine-protein kinase JAK2 (Homo sapiens) (UniProt O60674); conditions: at 0.1 µM
Chain of Tyrosine-protein kinase JAK2 (Homo sapiens) (O60674 whole entry): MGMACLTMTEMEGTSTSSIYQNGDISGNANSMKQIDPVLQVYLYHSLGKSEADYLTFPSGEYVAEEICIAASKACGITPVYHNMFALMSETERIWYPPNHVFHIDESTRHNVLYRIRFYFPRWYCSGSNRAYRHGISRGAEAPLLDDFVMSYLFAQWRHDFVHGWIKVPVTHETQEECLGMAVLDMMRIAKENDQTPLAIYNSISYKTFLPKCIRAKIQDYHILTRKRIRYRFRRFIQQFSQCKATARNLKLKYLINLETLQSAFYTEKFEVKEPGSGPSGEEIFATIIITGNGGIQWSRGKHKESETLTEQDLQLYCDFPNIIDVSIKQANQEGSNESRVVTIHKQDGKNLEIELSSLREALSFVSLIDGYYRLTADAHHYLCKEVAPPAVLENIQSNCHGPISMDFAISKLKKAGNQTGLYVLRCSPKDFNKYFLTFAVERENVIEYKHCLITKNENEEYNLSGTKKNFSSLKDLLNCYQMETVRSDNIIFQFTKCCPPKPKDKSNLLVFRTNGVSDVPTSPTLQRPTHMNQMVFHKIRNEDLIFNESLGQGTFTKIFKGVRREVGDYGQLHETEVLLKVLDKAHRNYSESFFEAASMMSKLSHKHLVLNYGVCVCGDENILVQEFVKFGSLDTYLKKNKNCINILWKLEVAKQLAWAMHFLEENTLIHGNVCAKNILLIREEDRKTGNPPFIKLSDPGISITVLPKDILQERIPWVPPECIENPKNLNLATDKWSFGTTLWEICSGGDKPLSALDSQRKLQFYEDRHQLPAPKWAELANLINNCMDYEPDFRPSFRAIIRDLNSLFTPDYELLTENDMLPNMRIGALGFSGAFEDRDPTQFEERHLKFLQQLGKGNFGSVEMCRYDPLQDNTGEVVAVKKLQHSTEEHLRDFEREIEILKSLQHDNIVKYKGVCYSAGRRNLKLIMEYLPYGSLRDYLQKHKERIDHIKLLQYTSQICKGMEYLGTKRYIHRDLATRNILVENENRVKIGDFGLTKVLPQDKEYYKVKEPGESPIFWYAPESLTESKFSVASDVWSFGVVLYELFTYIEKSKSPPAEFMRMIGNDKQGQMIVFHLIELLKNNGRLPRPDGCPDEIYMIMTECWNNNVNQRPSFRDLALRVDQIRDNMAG

[5] = target: Tyrosine-protein kinase JAK2 (Homo sapiens) (UniProt O60674); conditions: at 1 µM
[6] = target: T2, Tyrosine-protein kinase JAK3 (Homo sapiens) (UniProt P52333); conditions: at 0.1 µM
T2 sequence (whole entry): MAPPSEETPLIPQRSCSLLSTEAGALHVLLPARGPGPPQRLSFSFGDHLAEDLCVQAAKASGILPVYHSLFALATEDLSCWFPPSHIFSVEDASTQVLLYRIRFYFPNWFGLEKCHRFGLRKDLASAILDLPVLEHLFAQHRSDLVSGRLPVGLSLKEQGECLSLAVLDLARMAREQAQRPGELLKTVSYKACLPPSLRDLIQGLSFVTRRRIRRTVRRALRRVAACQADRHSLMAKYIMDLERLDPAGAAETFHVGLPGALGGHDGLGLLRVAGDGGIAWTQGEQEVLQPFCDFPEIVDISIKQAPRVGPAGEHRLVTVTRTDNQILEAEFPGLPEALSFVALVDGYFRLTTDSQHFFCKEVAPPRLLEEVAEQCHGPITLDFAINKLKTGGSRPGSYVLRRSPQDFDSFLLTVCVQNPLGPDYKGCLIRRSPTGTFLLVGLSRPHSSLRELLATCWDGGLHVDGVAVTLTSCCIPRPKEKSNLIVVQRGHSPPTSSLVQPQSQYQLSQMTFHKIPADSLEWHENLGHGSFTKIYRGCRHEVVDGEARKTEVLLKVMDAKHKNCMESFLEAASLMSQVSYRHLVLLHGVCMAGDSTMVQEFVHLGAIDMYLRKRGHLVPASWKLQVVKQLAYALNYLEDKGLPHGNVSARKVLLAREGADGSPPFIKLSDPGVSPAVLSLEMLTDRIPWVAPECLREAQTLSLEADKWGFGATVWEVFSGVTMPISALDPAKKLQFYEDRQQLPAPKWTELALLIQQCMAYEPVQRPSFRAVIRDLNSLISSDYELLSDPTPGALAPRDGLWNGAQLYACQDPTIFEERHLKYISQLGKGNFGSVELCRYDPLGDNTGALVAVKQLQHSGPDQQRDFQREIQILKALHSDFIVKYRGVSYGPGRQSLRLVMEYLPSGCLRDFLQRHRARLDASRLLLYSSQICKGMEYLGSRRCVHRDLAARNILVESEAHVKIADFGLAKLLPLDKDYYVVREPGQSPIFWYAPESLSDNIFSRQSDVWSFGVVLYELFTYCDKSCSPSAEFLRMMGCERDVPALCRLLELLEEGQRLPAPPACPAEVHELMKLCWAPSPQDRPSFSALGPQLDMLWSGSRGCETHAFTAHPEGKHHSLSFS

[7] = target: T2, Tyrosine-protein kinase JAK3 (Homo sapiens); conditions: at 1 µM
[8] = target: Vascular endothelial growth factor receptor 2 (Homo sapiens) (UniProt P35968); conditions: at 0.1 µM
Chain of Vascular endothelial growth factor receptor 2 (Homo sapiens) (P35968 whole entry): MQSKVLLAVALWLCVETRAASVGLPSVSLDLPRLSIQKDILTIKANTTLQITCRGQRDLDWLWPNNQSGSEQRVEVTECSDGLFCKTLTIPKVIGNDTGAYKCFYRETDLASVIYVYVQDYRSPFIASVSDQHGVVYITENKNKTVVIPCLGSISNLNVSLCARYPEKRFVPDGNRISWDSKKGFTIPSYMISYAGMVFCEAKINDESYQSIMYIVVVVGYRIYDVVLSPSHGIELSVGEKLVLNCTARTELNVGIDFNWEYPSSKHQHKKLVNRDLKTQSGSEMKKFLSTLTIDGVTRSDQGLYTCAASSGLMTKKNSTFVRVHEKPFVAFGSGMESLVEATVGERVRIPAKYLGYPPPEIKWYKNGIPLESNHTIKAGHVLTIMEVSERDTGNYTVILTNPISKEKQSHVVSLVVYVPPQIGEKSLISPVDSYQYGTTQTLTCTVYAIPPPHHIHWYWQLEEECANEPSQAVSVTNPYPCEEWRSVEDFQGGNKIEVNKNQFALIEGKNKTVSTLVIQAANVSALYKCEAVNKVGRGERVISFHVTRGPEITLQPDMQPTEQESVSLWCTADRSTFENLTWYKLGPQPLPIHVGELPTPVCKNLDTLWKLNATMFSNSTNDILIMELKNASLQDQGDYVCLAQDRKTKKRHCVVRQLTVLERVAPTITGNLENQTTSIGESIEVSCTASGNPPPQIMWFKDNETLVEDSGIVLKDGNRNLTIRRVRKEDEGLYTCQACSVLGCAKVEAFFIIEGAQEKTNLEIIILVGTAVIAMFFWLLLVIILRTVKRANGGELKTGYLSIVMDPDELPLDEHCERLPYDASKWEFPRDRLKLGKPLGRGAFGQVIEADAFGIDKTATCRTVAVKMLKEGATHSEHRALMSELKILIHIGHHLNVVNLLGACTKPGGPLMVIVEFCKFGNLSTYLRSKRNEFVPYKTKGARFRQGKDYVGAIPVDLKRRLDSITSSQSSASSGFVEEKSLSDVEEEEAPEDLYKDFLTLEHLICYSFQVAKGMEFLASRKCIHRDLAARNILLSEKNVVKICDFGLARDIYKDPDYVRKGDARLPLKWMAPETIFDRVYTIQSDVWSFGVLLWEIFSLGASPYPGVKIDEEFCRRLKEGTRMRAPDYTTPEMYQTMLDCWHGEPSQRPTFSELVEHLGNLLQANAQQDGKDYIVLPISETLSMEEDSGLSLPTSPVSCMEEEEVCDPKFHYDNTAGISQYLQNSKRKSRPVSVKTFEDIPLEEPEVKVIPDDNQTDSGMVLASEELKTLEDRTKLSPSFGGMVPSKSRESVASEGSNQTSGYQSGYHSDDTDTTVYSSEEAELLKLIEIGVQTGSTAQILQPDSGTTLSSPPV

[9] = target: Vascular endothelial growth factor receptor 2 (Homo sapiens) (UniProt P35968); conditions: at 1 µM
[10] = target: Mast/stem cell growth factor receptor Kit (Homo sapiens) (UniProt P10721); conditions: at 0.1 µM
Chain of Mast/stem cell growth factor receptor Kit (Homo sapiens) (P10721 whole entry): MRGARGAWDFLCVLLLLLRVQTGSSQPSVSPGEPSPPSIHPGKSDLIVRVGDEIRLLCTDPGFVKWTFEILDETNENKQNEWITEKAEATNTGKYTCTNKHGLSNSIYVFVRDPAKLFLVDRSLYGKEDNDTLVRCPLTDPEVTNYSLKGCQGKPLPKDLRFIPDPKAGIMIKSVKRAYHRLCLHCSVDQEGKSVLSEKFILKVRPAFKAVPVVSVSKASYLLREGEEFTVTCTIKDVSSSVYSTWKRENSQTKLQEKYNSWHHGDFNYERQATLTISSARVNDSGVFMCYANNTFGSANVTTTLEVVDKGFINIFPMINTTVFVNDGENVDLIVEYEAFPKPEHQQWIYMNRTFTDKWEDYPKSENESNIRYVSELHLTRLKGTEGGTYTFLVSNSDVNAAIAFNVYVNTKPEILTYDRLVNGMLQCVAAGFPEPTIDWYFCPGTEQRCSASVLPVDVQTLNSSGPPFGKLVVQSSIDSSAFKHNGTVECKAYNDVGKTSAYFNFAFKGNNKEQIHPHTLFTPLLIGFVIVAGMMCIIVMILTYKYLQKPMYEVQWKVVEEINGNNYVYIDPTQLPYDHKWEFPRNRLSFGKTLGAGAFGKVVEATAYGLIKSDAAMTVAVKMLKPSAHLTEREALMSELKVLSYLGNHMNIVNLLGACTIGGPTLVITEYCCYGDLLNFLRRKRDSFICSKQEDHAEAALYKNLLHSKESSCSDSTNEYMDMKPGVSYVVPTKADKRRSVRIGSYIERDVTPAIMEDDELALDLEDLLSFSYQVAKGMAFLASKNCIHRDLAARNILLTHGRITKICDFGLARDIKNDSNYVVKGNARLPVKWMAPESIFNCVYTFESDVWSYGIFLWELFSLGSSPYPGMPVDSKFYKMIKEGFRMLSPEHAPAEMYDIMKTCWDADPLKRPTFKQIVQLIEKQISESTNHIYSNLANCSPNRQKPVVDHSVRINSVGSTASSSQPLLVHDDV

[11] = target: Mast/stem cell growth factor receptor Kit (Homo sapiens) (UniProt P10721); conditions: at 1 µM
[12] = system: Mast/stem cell growth factor receptor Kit (Homo sapiens), P10721 [D816V]; conditions: at 0.1 µM
Chain of Mast/stem cell growth factor receptor Kit (Homo sapiens), P10721 [D816V] (P10721 whole entry D816V): as the sequence (P10721 whole entry) above, with D816V counted along it

[13] = system: Mast/stem cell growth factor receptor Kit (Homo sapiens), P10721 [D816V]; conditions: at 1 µM
[14] = system: Mast/stem cell growth factor receptor Kit (Homo sapiens), P10721 [T670I]; conditions: at 0.1 µM
Chain of Mast/stem cell growth factor receptor Kit (Homo sapiens), P10721 [T670I] (P10721 whole entry T670I): as the sequence (P10721 whole entry) above, with T670I counted along it

[15] = system: Mast/stem cell growth factor receptor Kit (Homo sapiens), P10721 [T670I]; conditions: at 1 µM
[16] = system: Mast/stem cell growth factor receptor Kit (Homo sapiens), P10721 [V560G]; conditions: at 0.1 µM
Chain of Mast/stem cell growth factor receptor Kit (Homo sapiens), P10721 [V560G] (P10721 whole entry V560G): as the sequence (P10721 whole entry) above, with V560G counted along it

[17] = system: Mast/stem cell growth factor receptor Kit (Homo sapiens), P10721 [V560G]; conditions: at 1 µM
[18] = target: Tyrosine-protein kinase Lck (Homo sapiens) (UniProt P06239); conditions: at 0.1 µM
Chain of Tyrosine-protein kinase Lck (Homo sapiens) (P06239 2-509 limits assumed): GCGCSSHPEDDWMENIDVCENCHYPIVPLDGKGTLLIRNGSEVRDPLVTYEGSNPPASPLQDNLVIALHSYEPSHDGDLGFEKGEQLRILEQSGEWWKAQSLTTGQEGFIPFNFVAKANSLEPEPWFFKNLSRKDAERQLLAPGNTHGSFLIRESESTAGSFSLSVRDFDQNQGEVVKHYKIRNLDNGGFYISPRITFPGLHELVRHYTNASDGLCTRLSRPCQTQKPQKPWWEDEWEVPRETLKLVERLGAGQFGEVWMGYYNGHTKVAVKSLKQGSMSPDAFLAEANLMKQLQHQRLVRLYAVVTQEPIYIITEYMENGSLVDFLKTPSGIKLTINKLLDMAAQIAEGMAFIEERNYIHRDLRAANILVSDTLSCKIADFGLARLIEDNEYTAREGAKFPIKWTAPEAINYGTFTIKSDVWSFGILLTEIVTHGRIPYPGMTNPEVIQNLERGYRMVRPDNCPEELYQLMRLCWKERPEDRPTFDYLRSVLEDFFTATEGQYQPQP

[19] = target: Tyrosine-protein kinase Lck (Homo sapiens) (UniProt P06239); conditions: at 1 µM
[20] = target: Leukocyte tyrosine kinase receptor (Homo sapiens) (UniProt P29376); conditions: at 0.1 µM
Chain of Leukocyte tyrosine kinase receptor (Homo sapiens) (P29376 whole entry): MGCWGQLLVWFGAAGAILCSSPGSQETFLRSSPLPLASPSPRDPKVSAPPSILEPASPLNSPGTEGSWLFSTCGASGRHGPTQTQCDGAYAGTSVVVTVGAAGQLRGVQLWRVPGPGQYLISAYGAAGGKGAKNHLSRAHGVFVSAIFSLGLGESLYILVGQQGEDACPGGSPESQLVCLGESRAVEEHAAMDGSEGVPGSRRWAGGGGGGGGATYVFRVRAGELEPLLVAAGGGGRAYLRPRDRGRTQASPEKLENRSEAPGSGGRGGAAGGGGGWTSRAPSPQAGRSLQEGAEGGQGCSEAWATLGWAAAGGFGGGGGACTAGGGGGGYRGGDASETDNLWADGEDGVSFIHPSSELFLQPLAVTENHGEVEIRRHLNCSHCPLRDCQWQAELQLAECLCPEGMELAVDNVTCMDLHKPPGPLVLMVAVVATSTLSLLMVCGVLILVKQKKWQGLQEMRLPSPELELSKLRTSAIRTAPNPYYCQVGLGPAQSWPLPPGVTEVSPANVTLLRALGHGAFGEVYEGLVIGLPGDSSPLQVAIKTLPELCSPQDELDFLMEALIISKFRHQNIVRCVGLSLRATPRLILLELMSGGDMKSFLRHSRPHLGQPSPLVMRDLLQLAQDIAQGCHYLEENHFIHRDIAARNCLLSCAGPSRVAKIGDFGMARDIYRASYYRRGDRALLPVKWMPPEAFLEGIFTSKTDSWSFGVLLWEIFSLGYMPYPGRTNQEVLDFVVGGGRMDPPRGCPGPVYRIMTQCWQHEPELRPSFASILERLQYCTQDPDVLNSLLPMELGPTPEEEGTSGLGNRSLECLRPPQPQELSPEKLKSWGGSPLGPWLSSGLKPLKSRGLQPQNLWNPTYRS

CNC(=O)c1cccc(C#Cc2cncnc2Nc2ccc(OCc3cccc(F)c3)c(Cl)c2)c1
inhibition [1]: -0.18% | inhibition [2]: -1.06% | inhibition [3]: 7.9% | inhibition [4]: 0.28% | inhibition [5]: 1.34% | inhibition [6]: -1.04% | inhibition [7]: 1.79% | inhibition [8]: 1.34% | inhibition [9]: 3.79% | inhibition [10]: 2.56% | inhibition [11]: 8.09% | inhibition [12]: 0.89% | inhibition [13]: 3.12% | inhibition [14]: 0.83% | inhibition [15]: 3.3% | inhibition [16]: 1.32% | inhibition [17]: 5.48% | inhibition [18]: 1.2% | inhibition [19]: 1.35% | inhibition [20]: 1.28%

CN(C)CCOc1ccc(-c2nc(-c3ccncc3)c(-c3ccc4c(c3)CC/C4=N\O)[nH]2)cc1
inhibition [1]: 1.79% | inhibition [2]: 3.43% | inhibition [3]: 1.76% | inhibition [4]: 1.76% | inhibition [5]: 1.36% | inhibition [6]: -1.43% | inhibition [7]: 0.64% | inhibition [8]: 3.5% | inhibition [9]: 5.84% | inhibition [10]: 4.23% | inhibition [11]: 5.36% | inhibition [12]: 1.54% | inhibition [13]: 6.73% | inhibition [14]: 3.27% | inhibition [15]: 9.66% | inhibition [16]: 1.4% | inhibition [17]: 5.96% | inhibition [18]: 2.08% | inhibition [19]: 13.5% | inhibition [20]: 2.54%

COc1cc(/C=N/Nc2ncnc3[nH]ncc23)ccc1O
inhibition [1]: 7.65% | inhibition [2]: 8.12% | inhibition [3]: 9.29% | inhibition [4]: 1.72% | inhibition [5]: 4.07% | inhibition [6]: -1.64% | inhibition [7]: 2.59% | inhibition [8]: 10.3% | inhibition [9]: 45.6% | inhibition [10]: 11.4% | inhibition [11]: 49.4% | inhibition [12]: 8.85% | inhibition [13]: 12.9% | inhibition [14]: 0.9% | inhibition [15]: 7.67% | inhibition [16]: 1.4% | inhibition [17]: 6.17% | inhibition [18]: 12.5% | inhibition [19]: 54.7% | inhibition [20]: 4.08%
